# In PubChem BioAssay (NCI):
# Compounds without any hit were thinned out: in the full panel of roughly 83,000, 20% have a hit.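 Assay: single dose, 48 h. Readout: percent growth (0 = no net growth; negative = cell death). Active: <10.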 Values without a mark were called inactive. The source made the active and inactive calls.
# Test system: MDA-MB-468 breast
# Test: NCI-60 one-dose screen, 48 h (100 = growth as untreated, 0 = no growth, -100 = all killed)
# Details: 10 µM unless noted
row,SMILES,growth
1,Nc1c(C(=O)Nc2ccccn2)sc2nc3c(cc12)C(=O)CCC3,7.45% (active)
2,CC(Br)C(OC(=O)c1ccccc1Cl)c1cc2c(cc1Br)OCO2 (centres undefined),66.4%
3,Cc1ccc(-n2c(-c3ccccc3)c(-c3ccccc3)c3c(SCC(=O)n4[nH]c(N)cc4=O)ncnc32)cc1,91.8%
4,C=C1CCC2C3(C)COC(c4ccccc4)OC3CCC2(C)C1/C=C/C1=CCOC1=O (centres undefined),29.5%
5,COc1cccc2c1C=C1CCCCC3=Cc4c(OC)cccc4OC13O2,19%
6,CC(C)CCSc1nc(-c2ccc(F)cc2)c(C#N)c(N2CCCCC2)n1,104%
7,CC(=O)Nc1ccc(-n2cnc3cc(-c4ccc(OCCN5CCCCC5)cc4)ccc32)cc1,115%
8,CN(C)CCCN1c2ccccc2Sc2ccc(C(F)(F)F)cc21,-76.9% (active)
9,C=C(C)[C@@H]1CC[C@]2(COP(=O)(OCC)OCC)CC[C@]3(C)[C@H](CC[C@@H]4[C@@]5(C)CCCNC(C)(C)[C@@H]5CC[C@]43C)[C@@H]12,24.6%
10,O=C(c1ccccc1)c1ccc(O)c2ncccc12,25.6%
11,NS(=O)(=O)Oc1ccc(NC(=O)C23CC4CC(CC(C4)C2)C3)cc1Cl,103%
12,Oc1c(Br)cc(Cl)cc1C(c1cc(Cl)cc(Br)c1O)C(Cl)(Cl)Cl,-4.05% (active)
13,NC(=N\N=C/c1ccccc1[N+](=O)[O-])/C(N)=N\N=C/c1ccccc1[N+](=O)[O-],101%
14,O=C(Nc1ncc(Cc2cc(C(F)(F)F)ccc2Cl)s1)c1cccs1,-0.706% (active)
15,Cn1c(-c2ccccc2)cc(=O)n1-c1ccccc1,105%
16,COc1cccc2c(N=NC(=O)c3ccc(S(N)(=O)=O)cc3)c(O)[nH]c12,101%
17,O=C1c2cc3c(cc2-c2c1c1ccc(Cl)cc1c(=O)n2CCCn1ccnc1)OCO3,-47.9% (active)
18,Cn1c(=O)c2[nH]c(Cc3ccc4c(c3)OCO4)nc2n(C)c1=O,106%
19,C[C@H]1[C@H](C)CC[C@]2(C(=O)O)CC[C@]3(C)C(=CC[C@@H]4[C@@]5(C)C/C(=C/c6ccco6)C(=O)C(C)(C)[C@@H]5CC[C@]43C)[C@H]12,-38% [100 µM] (active)
20,Cc1ccccc1/C=C1\CN(C(=O)OC(C)(C)C)C/C(=C\c2ccccc2C)C1=O,36.7%
21,Cc1cccc2cc(/C=C/C(=O)/C=C/c3ccc(Cl)cc3)c(=O)[nH]c12,61.7%
22,CCCCCCCCCc1ccc(OC(C)=O)cc1,104%
23,CCCN1CCN(c2ccc3nc(-c4ccc5nc(-c6ccc(OCC)c(OCC)c6)[nH]c5c4)[nH]c3c2)CC1,-77.2% (active)
24,C=C(C)[C@@H]1CC[C@]2(C)[C@H](CC[C@@H]3[C@@H]([C@@](C)(O)CCC=C(C)C)CC[C@]32C)[C@@]1(C)CCC(=O)N1CCN(C)CC1,-82.2% [100 µM] (active)
25,COc1nccc2c(Sc3ccccc3)nc(N)nc12,112%
26,Cc1ccc(-c2nc3ccccn3c2/C=C2/C(=O)Nc3cc(Cl)ccc32)cc1,67%
27,CCN(CC)CC(=O)Nc1c(C)cccc1C,101%
28,O=C(CN1CCN(c2ccc(Cl)cc2)CC1)N1CCN(c2nnc(-c3ccccc3)c(-c3ccccc3)n2)CC1,35.1%
29,Oc1cccc(CNC2CCCCC2)c1,113%
